Laboratory results from PubChem BioAssay (NCI).
The panel holds about 83,000 compounds, 20% with a hit somewhere; the sample as a whole holds those more often.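 Note: values are percent growth. 100 is the growth of untreated cells, values between 100 and 0 indicate rising inhibition; between -100 and 0 indicates cell death.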 Active and inactive are the calls of the source. Rule for the calls: active = growth percent below 10; inactive = the rest.

Experiments:
Test in all cases: NCI-60 one-dose screen, 48 h (100 = growth as untreated, 0 = no growth, -100 = all killed)
Conditions in all cases: 10 µM
NCI-H23 lung = tested on: NCI-H23 lung
NCI-H226 lung = tested on: NCI-H226 lung
NCI-H322M lung = tested on: NCI-H322M lung
HOP-62 NSCLC = tested on: HOP-62 NSCLC
NCI-H460 lung = tested on: NCI-H460 lung
NCI-H522 lung = tested on: NCI-H522 lung
A549/ATCC NSCLC = tested on: A549/ATCC NSCLC
786-0 renal = tested on: 786-0 renal
COLO 205 colon = tested on: COLO 205 colon
DU-145 prostate = tested on: DU-145 prostate
K-562 leukemia = tested on: K-562 leukemia
MALME-3M melanoma = tested on: MALME-3M melanoma
MDA-MB-231 breast = tested on: MDA-MB-231 breast
RXF 393 renal = tested on: RXF 393 renal
SF-268 CNS = tested on: SF-268 CNS
SF-295 CNS = tested on: SF-295 CNS
SF-539 CNS = tested on: SF-539 CNS
UACC-257 melanoma = tested on: UACC-257 melanoma
M14 melanoma = tested on: M14 melanoma
HCT-15 colon = tested on: HCT-15 colon

Measured: growth

O=C(N/N=C/c1cc2ccccc2c2ccccc12)c1cc(O)c(O)c(O)c1
inactive: NCI-H23 lung 70.2% | NCI-H226 lung 95.6% | NCI-H322M lung 74.6% | HOP-62 NSCLC 54.5% | NCI-H460 lung 88.1% | A549/ATCC NSCLC 94.4% | 786-0 renal 82.6% | COLO 205 colon 72.7% | DU-145 prostate 75.8% | K-562 leukemia 20.2% | MALME-3M melanoma 49% | MDA-MB-231 breast 68.4% | RXF 393 renal 75% | SF-268 CNS 46.7% | SF-295 CNS 88.8% | SF-539 CNS 50% | UACC-257 melanoma 75.3% | M14 melanoma 61% | HCT-15 colon 60%
active: NCI-H522 lung -41.3%

CC1(C)OC2=C(CC1Br)C(=O)C(=O)c1ccccc12 (stereo not given)
inactive: NCI-H322M lung 27.1%
active: NCI-H23 lung -64.3% | NCI-H226 lung -6.31% | HOP-62 NSCLC -88.1% | NCI-H460 lung 3.62% | NCI-H522 lung -67.6% | A549/ATCC NSCLC -39.9% | 786-0 renal -40.4% | COLO 205 colon -87.8% | DU-145 prostate -95.1% | K-562 leukemia -5.94% | MALME-3M melanoma -90.9% | MDA-MB-231 breast -25.1% | RXF 393 renal -97.9% | SF-268 CNS -87.6% | SF-295 CNS -84.5% | SF-539 CNS -82% | UACC-257 melanoma -89.3% | M14 melanoma -91.2% | HCT-15 colon -58.5%

Nc1c(C(=O)Nc2ccccc2)sc2nc3c(cc12)C(O)CCC3 (stereo not given)
active: NCI-H522 lung 7.09% | COLO 205 colon -8.22% | DU-145 prostate 5.47% | RXF 393 renal -6.4% | SF-295 CNS 8.61% | SF-539 CNS -5.31%
inactive: NCI-H23 lung 37.1% | NCI-H226 lung 74% | NCI-H322M lung 46.1% | HOP-62 NSCLC 24.6% | NCI-H460 lung 11.8% | A549/ATCC NSCLC 29.3% | 786-0 renal 57.6% | K-562 leukemia 11.1% | MALME-3M melanoma 87.4% | MDA-MB-231 breast 32.8% | SF-268 CNS 46.4% | UACC-257 melanoma 71.1% | M14 melanoma 22.1% | HCT-15 colon 23.5%

CS(=O)(=O)Nc1ccc(Nc2c3ccccc3nc3cc([N+](=O)[O-])ccc23)cc1
inactive: NCI-H322M lung 62.6% | HOP-62 NSCLC 19.2% | A549/ATCC NSCLC 16.5% | COLO 205 colon 17.1% | MALME-3M melanoma 22.6% | MDA-MB-231 breast 50.9% | RXF 393 renal 34.5% | SF-268 CNS 11.6% | SF-539 CNS 24.4% | UACC-257 melanoma 44.6%
active: NCI-H23 lung 1.7% | NCI-H226 lung 0.761% | NCI-H460 lung 0.406% | NCI-H522 lung -51.5% | 786-0 renal 6.96% | DU-145 prostate 8.04% | K-562 leukemia 7.9% | SF-295 CNS 4.34% | M14 melanoma 4.52% | HCT-15 colon 6.81%

NC(=O)c1ccc(-c2cccc3c(=O)nc(N4CCOCC4)oc23)cc1
inactive: NCI-H23 lung 92.4% | NCI-H226 lung 82.6% | NCI-H322M lung 93% | HOP-62 NSCLC 95.1% | NCI-H460 lung 105% | NCI-H522 lung 89.5% | A549/ATCC NSCLC 100% | 786-0 renal 100% | COLO 205 colon 104% | DU-145 prostate 103% | K-562 leukemia 110% | MALME-3M melanoma 85.4% | MDA-MB-231 breast 91.9% | RXF 393 renal 104% | SF-268 CNS 93.8% | SF-295 CNS 93.9% | SF-539 CNS 102% | UACC-257 melanoma 104% | M14 melanoma 97.8% | HCT-15 colon 102%

CCOC(=O)C(=Cc1ccc(Br)cc1)C(=O)OCC
active: NCI-H226 lung -33.6% | HOP-62 NSCLC 0.525% | NCI-H522 lung -65.1% | A549/ATCC NSCLC -25.6% | 786-0 renal -79% | COLO 205 colon -70.5% | DU-145 prostate 6.17% | K-562 leukemia 0.625% | MALME-3M melanoma -49.5% | MDA-MB-231 breast 4.72% | RXF 393 renal -75% | SF-268 CNS -6.93% | SF-539 CNS 8.53% | UACC-257 melanoma -37.8% | M14 melanoma -22% | HCT-15 colon -42.1%
inactive: NCI-H23 lung 17.6% | NCI-H322M lung 39% | NCI-H460 lung 22.4% | SF-295 CNS 38.3%

COc1cc(-c2cc(/C=C/C(=O)c3ccc(Cl)c(Cl)c3)[nH]n2)cc(OC)c1OC
inactive: NCI-H23 lung 101% | NCI-H226 lung 81.7% | NCI-H322M lung 62.7% | HOP-62 NSCLC 75.9% | NCI-H460 lung 79.4% | NCI-H522 lung 38% | A549/ATCC NSCLC 88.3% | 786-0 renal 69.7% | COLO 205 colon 78% | DU-145 prostate 62.4% | K-562 leukemia 31.9% | MALME-3M melanoma 87% | MDA-MB-231 breast 62.3% | RXF 393 renal 67.3% | SF-268 CNS 104% | SF-295 CNS 141% | SF-539 CNS 35% | UACC-257 melanoma 89.7% | M14 melanoma 89.8% | HCT-15 colon 50.9%

C#Cc1ccc(-n2c(/C=C/c3ccc4ccccc4n3)nc3ncccc3c2=O)cc1
active: NCI-H23 lung -44.9% | NCI-H226 lung -81.9% | NCI-H322M lung -45.1% | HOP-62 NSCLC -34% | NCI-H460 lung -46.3% | NCI-H522 lung -73.9% | A549/ATCC NSCLC -25.8% | 786-0 renal 0.1% | COLO 205 colon -94.9% | DU-145 prostate -37.6% | K-562 leukemia 3.17% | MALME-3M melanoma -62.9% | MDA-MB-231 breast -41.2% | RXF 393 renal -82.5% | SF-268 CNS -49.5% | SF-295 CNS -58.3% | SF-539 CNS -17.6% | UACC-257 melanoma -72.9% | M14 melanoma -19% | HCT-15 colon -18.8%

N#Cc1ncc(-c2ccc(C(F)(F)F)cc2)c(NCc2cc(C(F)(F)F)cc(C(F)(F)F)c2)n1
active: NCI-H460 lung 2.11% | COLO 205 colon -24.1% | SF-295 CNS 4.36% | HCT-15 colon 7.65%
inactive: NCI-H23 lung 10.6% | NCI-H226 lung 43.8% | NCI-H322M lung 70.2% | HOP-62 NSCLC 39.2% | NCI-H522 lung 12.2% | A549/ATCC NSCLC 29.2% | 786-0 renal 40.3% | DU-145 prostate 28.2% | K-562 leukemia 16.1% | MALME-3M melanoma 10.1% | MDA-MB-231 breast 39.4% | RXF 393 renal 35.8% | SF-268 CNS 56.8% | SF-539 CNS 66.4% | UACC-257 melanoma 28.7% | M14 melanoma 40%

O=C(Nc1ccccc1)Nc1cccc(-n2cc(-c3ccncc3)c(-c3ccc(O)c(Cl)c3)n2)c1
inactive: NCI-H23 lung 74.2% | NCI-H226 lung 93.8% | NCI-H322M lung 43.3% | HOP-62 NSCLC 77.7% | NCI-H460 lung 25.2% | NCI-H522 lung 51.4% | A549/ATCC NSCLC 35.5% | 786-0 renal 38.5% | COLO 205 colon 111% | DU-145 prostate 71.1% | K-562 leukemia 24.4% | MALME-3M melanoma 20.2% | MDA-MB-231 breast 15.6% | RXF 393 renal 47% | SF-268 CNS 71.7% | UACC-257 melanoma 10.3% | M14 melanoma 31.8% | HCT-15 colon 24.7%
active: SF-295 CNS -21.7% | SF-539 CNS 0.346%

CC1(C)CCC(=NNC(N)=S)CC1
inactive: NCI-H23 lung 99.1% | NCI-H226 lung 110% | NCI-H322M lung 115% | HOP-62 NSCLC 111% | NCI-H460 lung 104% | NCI-H522 lung 97.1% | A549/ATCC NSCLC 106% | 786-0 renal 113% | COLO 205 colon 125% | DU-145 prostate 111% | K-562 leukemia 94.6% | MALME-3M melanoma 107% | MDA-MB-231 breast 116% | RXF 393 renal 115% | SF-268 CNS 103% | SF-295 CNS 88.2% | SF-539 CNS 98.1% | UACC-257 melanoma 102% | M14 melanoma 113% | HCT-15 colon 98.8%

Cc1cccc(C)c1NC(=O)c1sc2nc3c(cc2c1N)C(=O)CCC3
inactive: NCI-H23 lung 65.6% | NCI-H226 lung 83% | NCI-H322M lung 46.4% | HOP-62 NSCLC 112% | NCI-H460 lung 25.4% | NCI-H522 lung 61.7% | A549/ATCC NSCLC 35.6% | 786-0 renal 92.2% | COLO 205 colon 15.2% | DU-145 prostate 93.2% | K-562 leukemia 64% | MALME-3M melanoma 74.7% | MDA-MB-231 breast 79% | RXF 393 renal 94.4% | SF-268 CNS 103% | SF-295 CNS 49.9% | SF-539 CNS 101% | UACC-257 melanoma 73.7% | M14 melanoma 87.3% | HCT-15 colon 60.3%

O=[N+]([O-])c1ccc(Oc2cc(Cl)c(Cl)cc2Cl)c(C(F)(F)F)c1
inactive: NCI-H23 lung 111% | NCI-H226 lung 94.6% | NCI-H322M lung 98.1% | HOP-62 NSCLC 95.3% | NCI-H460 lung 97.7% | NCI-H522 lung 87.1% | A549/ATCC NSCLC 91.1% | 786-0 renal 107% | COLO 205 colon 122% | DU-145 prostate 104% | K-562 leukemia 93.8% | MALME-3M melanoma 107% | MDA-MB-231 breast 96.4% | RXF 393 renal 96.4% | SF-268 CNS 101% | SF-295 CNS 91.7% | SF-539 CNS 95.3% | UACC-257 melanoma 100% | M14 melanoma 101% | HCT-15 colon 92.2%

O=[P@@]1(c2ccccc2)O[C@H](COCc2ccccc2)[C@@H](OCc2ccccc2)[C@H](OCc2ccccc2)[C@H]1O
inactive: NCI-H23 lung 64.4% | NCI-H226 lung 59% | NCI-H322M lung 86.9% | NCI-H460 lung 74.7% | NCI-H522 lung 42.2% | A549/ATCC NSCLC 83.3% | 786-0 renal 65.3% | COLO 205 colon 118% | DU-145 prostate 90.6% | K-562 leukemia 93.9% | MALME-3M melanoma 109% | MDA-MB-231 breast 73.2% | RXF 393 renal 50% | SF-268 CNS 43.6% | SF-539 CNS 58.1% | UACC-257 melanoma 88.4% | M14 melanoma 102% | HCT-15 colon 94.2%
active: HOP-62 NSCLC 7.83% | SF-295 CNS -24.9%

CCCCCCN1C(=O)C2=C(c3ccc(Cl)cc3)Nc3c(c(C)nn3-c3ccccc3)C2c2ccccc21 (stereo not given)
inactive: NCI-H23 lung 98.6% | NCI-H226 lung 77.5% | NCI-H322M lung 90.5% | HOP-62 NSCLC 96.8% | NCI-H460 lung 106% | NCI-H522 lung 80.7% | A549/ATCC NSCLC 85.2% | 786-0 renal 89% | COLO 205 colon 106% | DU-145 prostate 104% | K-562 leukemia 85.3% | MALME-3M melanoma 90.9% | MDA-MB-231 breast 103% | RXF 393 renal 83.7% | SF-268 CNS 103% | SF-295 CNS 92.4% | SF-539 CNS 105% | UACC-257 melanoma 90.7% | M14 melanoma 103% | HCT-15 colon 93.4%
